SSB-PriA inh – blocks PriA binding to SSB C-terminal tail; AlphaScreen SSBct-PriA binding, biotinylated peptide; inhibition, % at 33 µM; 0.6% of 430,000 active; AID 1272365; in the data active means inhibition mostly above about 37%, no sharp cut-off; inactive means mostly below about 20%;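 further: plate controls were negative control peptide for no effect and reference peptide for full effect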
Anthrax LF inh2 – anthrax lethal factor protease inhibition; P15917; multiplex microsphere protease cleavage assay, LF; inhibition, % at 10 µM; 0.12% of 360,000 active; further: plate controls were buffer without enzyme for full effect and enzyme alone for no effect
Target sequence (P15917 whole entry, looked up): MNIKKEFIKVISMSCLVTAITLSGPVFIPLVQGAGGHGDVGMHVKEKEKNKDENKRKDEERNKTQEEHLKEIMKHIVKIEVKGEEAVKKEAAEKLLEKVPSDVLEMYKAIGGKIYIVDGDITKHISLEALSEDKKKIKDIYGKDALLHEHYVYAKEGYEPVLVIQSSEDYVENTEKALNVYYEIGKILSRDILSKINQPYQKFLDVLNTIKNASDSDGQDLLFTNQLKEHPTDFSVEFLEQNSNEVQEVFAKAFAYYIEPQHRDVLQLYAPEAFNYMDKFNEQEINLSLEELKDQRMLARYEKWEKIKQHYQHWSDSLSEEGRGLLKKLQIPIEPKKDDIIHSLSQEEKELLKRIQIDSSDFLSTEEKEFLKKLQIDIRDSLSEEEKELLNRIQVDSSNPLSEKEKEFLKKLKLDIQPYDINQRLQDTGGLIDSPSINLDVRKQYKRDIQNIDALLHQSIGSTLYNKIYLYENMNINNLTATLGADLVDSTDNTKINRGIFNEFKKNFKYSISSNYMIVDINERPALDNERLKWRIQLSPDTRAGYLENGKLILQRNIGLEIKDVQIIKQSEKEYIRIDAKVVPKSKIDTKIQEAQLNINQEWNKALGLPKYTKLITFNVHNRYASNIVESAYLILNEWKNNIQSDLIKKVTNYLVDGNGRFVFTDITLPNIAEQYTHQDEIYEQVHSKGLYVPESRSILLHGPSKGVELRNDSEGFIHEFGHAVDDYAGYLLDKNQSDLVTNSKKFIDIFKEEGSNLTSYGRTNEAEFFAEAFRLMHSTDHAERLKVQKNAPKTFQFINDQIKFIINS
BoNT-F LC inh – blocks Botulinum neurotoxin F light chain protease. 0.22% of 360,000 active. Multiplex microsphere protease cleavage assay, flow cytometry. inhibition, % at 10 µM. AID 588497; in the data active means inhibition above about 35%, passing the limit was not always enough; inconclusive means no clear call, values can overlap the other calls; further: plate controls were buffer without enzyme for full effect and enzyme alone for no effect
BoNT-A LC inh2 – blocks Botulinum neurotoxin A light chain protease; multiplex microsphere protease substrate cleavage, flow cytometry; inhibition, % at 10 µM; 0.17% of 360,000 active; AID 588499; further: plate controls were buffer without enzyme for full effect and enzyme alone for no effect
Autofluor counter – compound fluorescence in toxin protease inhibitor counterscreen. fluorescence intensity (test concentration not listed). compound autofluorescence counterscreen, microsphere flow cytometry; hits give high values. 3.1% of 360,000 active. AID 624483; in the data active means fluorescence intensity above about 16000; inconclusive means no clear call, values can overlap the other calls
Starred values were filed as active, the others as inactive; ? = inconclusive; . = not tested or not shown. Most compounds without a hit are left out; they make up all but 3.1% or so of the library. Unless noted, no stated cut-off is given here; in the data, active means inhibition above about 30%; inconclusive means no clear call, values can overlap the other calls; inactive means below that.

SMILES	SSB-PriA inh	Anthrax LF inh2	BoNT-F LC inh	BoNT-A LC inh2	Autofluor counter
Cc1ccc(NC(=O)c2ccc(C#CC3(O)CCCCC3)cc2)cc1C	-12	-7	1	1	22190*
O=C(c1cc(-c2ccc3c(c2)OCO3)on1)N1CCN(c2ccc(F)cc2)CC1	-10	1	-18	-1	12750
O=C(Nc1nc2c(s1)CCCC2)C1CCCN1C(=O)c1cccs1 (stereo unspecified)	-15	0	-1	0	16410*
CCCc1nc2oc3c(OC)ncnc3c2c2c1COC(C)(C)C2	-25	2	-4	0	19420*
CN(C)c1cccc(C(=O)N2CCCC[C@H](c3ccc(F)cc3)C2)c1	57*	.	.	.	.
CC(NS(=O)(=O)c1ccc(CCC(=O)NCc2cccnc2)cc1)c1ccccc1 (stereo unspecified)	-6	0	-1	0	20378*
COc1ccccc1-n1cnc2cc(NCc3ccccn3)ccc21	22	-6	-1	2	22276*
Cc1nc2ccccn2c(=O)c1NC(=O)NCc1ccccc1	-7	.	.	.	.
COc1ccccc1NC(=O)c1ccccc1NC(=O)c1cccs1	1	-4	-18	-1	3964
O=C(C1CC1)N1CC(n2cc(-c3ccccc3)nn2)C1	-31	.	.	.	.
COc1ccc(Cn2nnnc2C(c2cc3cccc(C)c3[nH]c2=O)N2CCN(C)CC2)cc1 (stereo unspecified)	-4	-8	-6	-1	3345
CCCOc1ccc(N)cc1N	52*	-44	-160	-2	1176
O=C(c1ccco1)N(CCCn1ccnc1)c1nc2c(F)cccc2s1	72*	.	.	.	.
COCCN(C(=O)CSc1nnc(C)n1-c1ccc(C)cc1)c1c(N)n(Cc2ccccc2)c(=O)[nH]c1=O	-11	-12	-84	-50	17749*
CN(C)S(=O)(=O)Oc1ccc(C(=O)c2ccccc2)cc1	-35	.	.	.	.
Cc1cc(NS(=O)(=O)c2ccc(NC(=O)c3ccco3)cc2)no1	-14	0	0	0	3125
Cc1ccc(C(=O)NCCn2cc(SC(=N)N)c3ccccc32)cc1	39*	.	.	.	.
Nc1nc(Cl)cc(N2CCOCC2)n1	-12	3	-3	0	2138
CCOC(=O)c1c(C)nc(C)c(C(=O)OCC)c1-c1ccccc1	3	0	4	1	9531
COC(=O)c1ccccc1NC(=O)COc1ccccc1	-19	-5	-17	-1	10312
CSc1cccc(NC(=O)CSc2nnc(C)s2)c1	-6	-2	-3	0	16404*
CCCCNC(=O)c1sc2nc(C)cc(COC)c2c1-n1cccc1	-14	-6	-5	-2	16799*
CCc1nnc(NC(=O)CSc2nnc(-c3cc4ccccc4cc3O)n2CC)s1	5	-2	-7	0	8463
COc1cccc2cc(C(=O)NCc3ccc(C(O)c4cccs4)s3)oc12 (stereo unspecified)	1	.	.	.	.
Cc1ccc(CS(=O)(=O)CCC(=O)NCCN(C)Cc2ccccc2)cc1	-15	-1	-1	0	23874*
SMILES	SSB-PriA inh	Anthrax LF inh2	BoNT-F LC inh	BoNT-A LC inh2	Autofluor counter
O=C(N/N=C/c1c(O)ccc2ccccc12)c1ccc(CO)nc1	.	6	40*	15	3979
CCCc1nnsc1C(=O)N1CCc2nc3ccc(Cl)cn3c(=O)c2C1	-15	.	.	.	.
NS(=O)(=O)c1ccc(CCNC(=O)c2nnn(-c3ccccc3)c2CSc2ncccn2)cc1	17	.	.	.	.
Cc1ccc2cc(-c3noc(C(C)(C)C)n3)c(=O)[nH]c2c1	4	2	3	2	22460*
COC(=O)c1cccc(NC(=O)c2ccc(S(=O)(=O)N3CCN(C)CC3)cc2)c1	-1	0	-10	-4	23982*
COc1cc(C=NN2CCN(c3ccccc3OC)CC2)ccc1O	16	.	.	.	.
COc1ccc(-c2nc3oc4cc(OC)ccc4c(=O)c3c(=O)n2Cc2ccco2)cc1	-6	-1	-1	0	20811*
O=C(Nc1cccnc1)Nc1ccc(Br)cc1Cl	-21	-3	-2	0	16594*
Cc1nnc(NC(=O)CSc2ccc(-c3ccccn3)nn2)s1	56*	.	.	.	.
CC1CCN(CC(=O)N2CCN(c3ccccc3)CC2)CC1	-11	-8	21	1	3399
O=C(NCCNC(=O)c1ccc(NC(=O)C2CC2)cc1)Nc1ccc(Cl)cc1	-15	.	.	.	.
COc1ccc(N2CCN(C3CC(=O)NC3=O)CC2)cc1 (stereo unspecified)	-1	-5	-10	?	24614*
CN(C(=O)c1ccccc1NC(=O)C(F)(F)F)c1ccccc1	-10	-6	10	10	19216*
CSC1CC2CCC(C1)N2C(=O)Cc1c(F)cccc1Cl (stereo unspecified)	-16	.	.	.	.
Cc1cc2c(c(=O)n1CCCn1ccnc1)C(c1ccco1)C(C#N)=C(N)O2 (stereo unspecified)	3	0	0	1	22337*
CCOC(=O)c1c(C)[nH]c(C(=O)COC(=O)C(C)N2C(=O)C3CCCCC3C2=O)c1C (stereo unspecified)	-13	-3	-9	-8	24956*
O=C(NCCCn1ccnc1)Nc1cccc(I)c1	27	.	.	.	.
COc1ccc(CCN2CC(O)=C(c3nc(C)cs3)C2=N)cc1OC	4	3	0	0	23439*
FC(F)(F)c1ccc(Oc2ccc3c(C(F)(F)F)cc(C(F)(F)F)nc3n2)cc1	-13	0	2	1	22830*
Cc1ccc(C(=O)Nc2nc(-c3ccccn3)cs2)s1	47*	2	-8	0	4050
CCc1ccc(CCC(=O)Nc2nnc(C)s2)o1	-10	0	-2	?	20941*
O=C(CCNC(=O)c1ccc(Br)o1)NC1CCCC1	-12	-2	0	?	16174*
O=C(CC1C(=O)NCCN1C(=O)Nc1ccccc1)Nc1cccc(Cl)c1 (stereo unspecified)	-2	4	-3	0	3464
Cc1nn(-c2ccccc2)c(Cl)c1C=NNc1ccc(S(=O)(=O)Nc2ccccc2C(=O)O)cc1[N+](=O)[O-]	45*	.	.	.	.
CCc1ccc(-c2cc3c(SCC(=O)Nc4cc(C(F)(F)F)ccc4Cl)nccn3n2)cc1	6	.	.	.	.
SMILES	SSB-PriA inh	Anthrax LF inh2	BoNT-F LC inh	BoNT-A LC inh2	Autofluor counter
COc1ccc(N2CCN(C(=O)c3ccc(S(=O)(=O)N4CCCCC4)cc3)CC2)nn1	-8	.	.	.	.
CCCn1cnc2cc(NCc3cccc(OC)c3O)ccc21	14	-1	-2	2	19022*
CCOC(=O)C(CC)Sc1nnc(-c2c[nH]c3ccccc23)n1-c1cc(OC)ccc1OC (stereo unspecified)	-1	.	.	.	.
CCOc1ccc(N2C(=O)c3cccnc3C2Nc2ccc(Cl)cc2)cc1 (stereo unspecified)	14	0	1	2	21889*
CCCC(=O)Nc1ccc(S(=O)(=O)NC[C@H](O)c2ccc(C)o2)cc1	-1	.	.	.	.
CN(C)c1nc(OCCNC(=O)COc2ccc(Cl)cc2Cl)nc(N(C)C)n1	-1	-2	0	0	22763*
CCCCOc1ccc(Cl)cc1CSc1nnc(CC)n1N	5	-4	-6	-4	24086*
CCCN(CCO)Cc1cccc(Cl)c1	-7	2	-2	-1	16966*

Source: PubChem (several laboratories)
